Source: PubChem
MARV entry inh – Marburg virus entry inhibition | Marburg virus pseudotyped entry inhibition, cell reporter | Potency, µM (top dose mostly 37.8 µM), most hits filed as inhibitors | actives 1.8% (n = 300,000) | AID 540276; calls by dose curve; tested in HEK293 cells
HCMV inh – human cytomegalovirus inhibition; HFF cells, HCMV-luciferase reporter, 72 h; active compounds read low; activity change, negative = inhibition, % at 57.5 µM; actives 4.5% (n = 410,000); in the data active = activity change below about -60%; inconclusive = no clear call, values can overlap the other calls; inactive = above about -39%
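Two-dose cell screen: HFF monolayers treated with compounds and infected with luciferase-expressing HCMV at 1 PFU/cell, 72 h at 37C, then lysed for luciferase measurement.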
FMDV inh – blocks foot and mouth disease virus. actives 1.2% (n = 410,000). AID 1159524. FMDV antiviral cell-based qHTS. Potency, µM (series often up to 57.9 µM), most hits filed as inhibitors; calls by dose curve; tested in HEK293T cells; also: read-out not given here; nearly all actives have a fitted effect of over 45% in size
VACV Venus inh – vaccinia inhibition (Venus reporter); Vaccinia virus Venus reporter expression, fluorescence; Potency, µM (titrated, usually from 36.5 µM), usual class: inhibitors; actives 0.46% (n = 330,000); calls by dose curve; tested in A549 cells; also: nearly all actives have a fitted effect of over 30% in size
VACV mCherry inh – inhibitors of vaccinia virus infection (mCherry reporter signal). Vaccinia virus mCherry reporter infection, fluorescence. AID 720579. Potency, µM (highest dose often 36.5 µM), actives largely listed as inhibitors. actives 0.63% (n = 310,000); calls by dose curve; tested in A549 cells; also: nearly all actives have a fitted effect of over 35% in size
Lassa entry inh – blocks Lassa virus binding to or entry into cells | Potency, µM (highest dose often 37.9 µM), actives largely listed as inhibitors | actives 1.2% (n = 300,000) | Lassa virus pseudotype entry inhibition, cell reporter; calls by dose curve; tested in HEK293 cells; also: nearly all actives have a fitted effect of over 50% in size
Each line names hits and unclear results; the compound was inactive in the other large screens. Most compounds without a hit are left out; they make up all but 6.5% or so of the library.

CN1C(=O)/C(=C/C=C/c2ccco2)C(=O)NC1=S	FMDV inh inconclusive (no result: MARV entry inh, Lassa entry inh)
O=C(CCc1cccnc1)NCC1Cc2cccc(-c3ncccn3)c2O1 (stereo unspecified)	none (no result: MARV entry inh, HCMV inh, Lassa entry inh)
Cc1cccc(NC(=O)c2ccccc2O)c1C	HCMV inh -86 (no result: FMDV inh)
O=C(C1CCC1)N1CCc2cc(S(=O)(=O)NCc3ccc(F)cc3)ccc21	none
Cc1nc(NCc2cnn(C)c2C)sc1-c1ccn(CC2COc3ccccc3O2)n1 (stereo unspecified)	none (no result: MARV entry inh, HCMV inh, Lassa entry inh)
CCc1ccc2oc(-c3ccc(C)c(NC(=O)COc4ccc(Cl)cc4)c3)nc2c1	none (no result: MARV entry inh, HCMV inh, FMDV inh, Lassa entry inh)
COc1cccc(/C=N/NC(=O)c2c(-c3ccccc3)noc2C)c1O	MARV entry inh 11µM, HCMV inh -83, VACV Venus inh inconclusive, VACV mCherry inh 10µM, Lassa entry inh 10µM
CC(=O)c1ccccc1NC(C(=O)Nc1c(C)cccc1C)C1CC1 (stereo unspecified)	none (no result: MARV entry inh, FMDV inh, VACV Venus inh, VACV mCherry inh, Lassa entry inh)
Nc1nc2c(ncn2[C@@H]2O[C@H](C(=O)N[C@H](Cc3ccccc3)C(=O)NCCCc3ccccc3)[C@@H](O)[C@H]2O)c(=O)[nH]1	none (no result: MARV entry inh, FMDV inh, VACV Venus inh, VACV mCherry inh, Lassa entry inh)
COc1ccc(S[C@]2(c3nc(C)no3)CC(=O)N(S(=O)(=O)c3ccc(F)cc3)[C@@H]2c2ccc(OC)cc2)cc1	none (no result: MARV entry inh, FMDV inh, VACV Venus inh, VACV mCherry inh, Lassa entry inh)
COc1ccc(/C=C\C(=O)c2c(O)ccc3c(C)cc(=O)oc23)cc1OC	MARV entry inh inconclusive, HCMV inh -94, FMDV inh 35µM, VACV Venus inh inconclusive, Lassa entry inh inconclusive
Cc1cc(N2CCN(c3nc4ccccc4s3)CC2)n2ncnc2n1	MARV entry inh inconclusive, HCMV inh -101.8, FMDV inh 11.2µM, Lassa entry inh inconclusive (no result: VACV Venus inh, VACV mCherry inh)
C=C(C)COc1ccc(-c2[nH]ncc2-c2ccccc2)c(O)c1	MARV entry inh inconclusive, HCMV inh inconclusive, FMDV inh inconclusive, VACV Venus inh inconclusive, Lassa entry inh 8.9µM (no result: VACV mCherry inh)
CCc1cc(C(=O)NC2CCCc3c2cnn3-c2cccc(C)c2C)n(C)n1 (stereo unspecified)	MARV entry inh inconclusive, HCMV inh -86, FMDV inh 28µM, Lassa entry inh inconclusive
O=C(c1ccccc1)C(CN1CCCC1)c1ccccc1 (stereo unspecified)	MARV entry inh 7.1µM, HCMV inh -103, FMDV inh 3.5µM, VACV Venus inh 16µM, VACV mCherry inh inconclusive, Lassa entry inh 7.9µM
CC(C)CC(=O)NC(=S)Nc1ccc(S(=O)(=O)Nc2nccs2)cc1	HCMV inh -70.6
COc1ccc(NCc2cccnc2)cc1	HCMV inh -86, VACV mCherry inh inconclusive
CN(C(=O)Cn1cc(S(=O)(=O)N2CCN(c3ccccc3F)CC2)c2ccccc2c1=O)c1ccc(Cl)cc1	MARV entry inh inconclusive, HCMV inh inconclusive
O=C(c1cc(-c2ccccc2)n[nH]1)N1CCc2c([nH]c3ccccc23)C1c1ccccn1 (stereo unspecified)	MARV entry inh 5.6µM, VACV Venus inh inconclusive, VACV mCherry inh inconclusive, Lassa entry inh inconclusive
CCCCC(=O)NC(c1ccc(Cl)cc1)c1ccc2cccnc2c1O (stereo unspecified)	MARV entry inh 4µM, HCMV inh -98, VACV Venus inh inconclusive, VACV mCherry inh 6.3µM, Lassa entry inh inconclusive
CC(=O)Nc1ccc(-c2csc(Nc3cc(C)ccn3)n2)cc1	MARV entry inh inconclusive, HCMV inh -61, FMDV inh inconclusive, Lassa entry inh inconclusive
CN(Cc1ccc2c(c1)OCCO2)C(=O)CSc1ncnc2sccc12	FMDV inh 39.8µM
C#Cc1cccc(C(=O)NCc2nc(-c3ccccc3NC(C)=O)oc2C)c1	none (no result: MARV entry inh, HCMV inh, Lassa entry inh)
O=C(Nc1ccc(Nc2ccccc2)cc1)c1ccco1	MARV entry inh inconclusive, HCMV inh -63.7
CC1(C(=O)NCc2ccccc2Br)CCN1Cc1c(F)cccc1F (stereo unspecified)	HCMV inh -61 (no result: MARV entry inh, Lassa entry inh)
O=Nc1c(O)n(Cc2c(Cl)cccc2Cl)c2ccccc12	MARV entry inh inconclusive, HCMV inh -79.4, FMDV inh inconclusive, VACV mCherry inh inconclusive
CC(C)OP(=O)(OC(C)C)C(Nc1cccc(C(=O)O)c1)c1ccccc1 (stereo unspecified)	FMDV inh 8.91µM
Cc1cccc(-n2ncc3c(N4CCCCCC4)ncnc32)c1	HCMV inh -61, FMDV inh 16µM (no result: MARV entry inh)
C[C@@H]1CCC2C(C)(C)C3CC21CC[C@@]3(C)O (stereo partly specified)	none (no result: MARV entry inh, HCMV inh, VACV Venus inh, VACV mCherry inh, Lassa entry inh)
FC(F)(F)c1cc(N2CCNCC2)c2ccccc2n1	Lassa entry inh inconclusive
CN(C(=O)/C=C/c1ccc2c(c1)OCO2)c1ccccc1	none
CCCCn1c(NC(=O)CC)c(C#N)c2nc3ccccc3nc21	none (no result: VACV Venus inh, VACV mCherry inh)
COc1ccc(NC(=O)c2oc3ccccc3c2NC(=O)C23CC4CC(CC(C4)C2)C3)cc1	MARV entry inh inconclusive
Cc1sc(N/N=C/c2cccnc2)nc1-c1ccccc1	MARV entry inh inconclusive, HCMV inh -65, FMDV inh inconclusive, Lassa entry inh 2.9µM (no result: VACV Venus inh, VACV mCherry inh)
CCOc1ccc(C(=O)c2oc3ccccc3c2NC(=O)Cc2coc3ccc(CC)cc23)cc1	none
C=CCNC(=S)NNC(=O)C(CCC(C)C)CC(C)(C)O (stereo unspecified)	HCMV inh -107
Cc1cccc(NC(=O)/C(C#N)=C\c2cc(C)n(-c3ccc(C(=O)O)cc3)c2C)c1	HCMV inh -61 (no result: MARV entry inh, Lassa entry inh)
COc1ccccc1CCNC(=O)c1cc(-c2ccncc2)nc2ccc(Br)cc12	MARV entry inh inconclusive, HCMV inh -66.2, FMDV inh inconclusive, Lassa entry inh inconclusive
Cc1ccn2c(NC(=O)C(C)(C)Oc3ccc(Cl)cc3)c(-c3cccs3)nc2c1	MARV entry inh inconclusive, HCMV inh -60, Lassa entry inh inconclusive
Cc1cc(Nc2cccc(C(F)(F)F)c2)n2nc(C)nc2n1	MARV entry inh inconclusive, VACV Venus inh 10µM (no result: VACV mCherry inh)
CCCCCn1c(N)c(-c2nc3ccccc3s2)c2c([N+](=O)[O-])nn(CC)c(=O)c21	MARV entry inh 2.9µM (no result: VACV Venus inh, VACV mCherry inh)
CCNC(=O)c1ccccc1SCc1ccccc1	MARV entry inh inconclusive, HCMV inh inconclusive
N#C/C(=C\c1ccc([N+](=O)[O-])o1)c1nc2ccccc2[nH]1	HCMV inh -94, FMDV inh 25µM (no result: VACV Venus inh, VACV mCherry inh, Lassa entry inh)
COc1ccc(C(=O)NN/C=C/C(=O)c2ccc(Br)cc2)cc1	none (no result: MARV entry inh, Lassa entry inh)
COc1ccc(C2C(C(=O)Nc3cccc(OC)c3)c3ccccc3C(=O)N2C)cc1 (stereo unspecified)	MARV entry inh inconclusive
O=C1[C@H]2[C@H]3[C@H](O)[C@H](O)C/C(=N\OCc4ccccc4)[C@@H]3CC[C@H]2C(=O)N1C[C@@H]1CCCO1	none (no result: HCMV inh, FMDV inh, VACV Venus inh, VACV mCherry inh, Lassa entry inh)
O=C(COc1ccccc1)NNc1nc2c(F)cc(F)cc2s1	none (no result: MARV entry inh, VACV Venus inh, VACV mCherry inh, Lassa entry inh)
Cc1ccc2c(c1)cc(CN(C)Cc1nc(C)cs1)c(=O)n2C	none (no result: MARV entry inh, HCMV inh, Lassa entry inh)
COc1cc2c(cc1OC)-c1c(OC)c(OC)cc3c1[C@H](C2)[N+](C)(C)CC3	HCMV inh -74, FMDV inh inconclusive
COc1ccc(OC)c(-c2nnc3n2N=C(c2ccc(OC)c(OC)c2)CS3)c1	HCMV inh -67 (no result: MARV entry inh, VACV Venus inh, VACV mCherry inh, Lassa entry inh)
